Assay results reported in PubChem BioAssay (NCATS).
Results filed as inconclusive are left out. The source made the active and inactive calls. Calls follow the shape of the dose curve; as a rule, active = well fitted cell-killing curve with a large enough effect; inconclusive = small, poorly fitted or top-dose-only effect, or effect the other way; inactive = flat fitted curve, though single readings scatter.

Key:
Test in all cases: Primary qHTS to identify gynecologic anti-cancer compounds using libraries of approved drugs and bioactive compounds (AID 1345084); also: nearly all actives have a fitted effect of over 55% in size
C33A = conditions: Gynecologic cancer cell panel viability, ATPlite luminescence, 48 h; series mostly up to 57.5 µM
How it was run: (§1)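 48 h compound exposure at 37 C, 5% CO2; five-point qHTS. ATPlite luminescence readout of cell ATP.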

CAOV3 = conditions: Gynecologic cancer cell panel viability, ATPlite luminescence, 48 h; series mostly up to 57.5 µM
How it was run: as §1

CASKI = conditions: Gynecologic cancer cell panel viability, ATPlite luminescence, 48 h; series mostly up to 57.5 µM
How it was run: as §1

Es-2 = conditions: Gynecologic cancer cell panel viability, ATPlite luminescence, 48 h; series mostly up to 57.5 µM
How it was run: as §1

HeLa = conditions: Gynecologic cancer cell panel viability, ATPlite luminescence, 48 h; series mostly up to 57.5 µM
How it was run: as §1

Hek293T = conditions: Gynecologic cancer cell panel viability, ATPlite luminescence, 48 h, control line for the selectivity index; series mostly up to 57.5 µM
How it was run: as §1

JEG-3 = conditions: Gynecologic cancer cell panel viability, ATPlite luminescence, 48 h; series mostly up to 57.5 µM
How it was run: as §1

OV90 = conditions: Gynecologic cancer cell panel viability, ATPlite luminescence, 48 h; series mostly up to 57.5 µM
How it was run: as §1

PA-1 = conditions: Gynecologic cancer cell panel viability, ATPlite luminescence, 48 h; series mostly up to 57.5 µM
How it was run: as §1

SKOV3 = conditions: Gynecologic cancer cell panel viability, ATPlite luminescence, 48 h; series mostly up to 57.5 µM
How it was run: as §1

Tov-21-G = conditions: Gynecologic cancer cell panel viability, ATPlite luminescence, 48 h; series mostly up to 57.5 µM
How it was run: as §1

Tov112D = conditions: Gynecologic cancer cell panel viability, ATPlite luminescence, 48 h; series mostly up to 57.5 µM
How it was run: as §1

Measured: Potency

O=C(N[C@H](Cc1cscn1)C(=O)N[C@@H](CC1CCCCC1)[C@@H](O)[C@@H](O)C1CC1)c1nc2ccccc2[nH]1
inactive: all assays above

COc1ccc(C2(N(C)C(=O)c3ccc(NC(=O)c4ccco4)cc3)CCOCC2)cc1
not listed: SKOV3
inactive: all other assays above

O=C(NCc1ccccc1-c1ccccc1C(=O)NCCc1ccccn1)OCc1ccccc1
not listed: SKOV3
inactive: all other assays above

CCOc1nc(NC(=O)Cc2cc(OC)ccc2OC)cc(N)c1C#N
not listed: SKOV3
inactive: all other assays above

c1cc(NCCc2c[nH]c3ccccc23)cc(Nc2ccncc2)c1
not listed: SKOV3
inactive: all other assays above

COc1cc(-c2cn(C3CCc4c(F)cccc4N(CC(F)(F)F)C3=O)nn2)ccc1-n1cnc(C)c1 (centres undefined)
not listed: SKOV3
inactive: all other assays above

C=C1CC[C@@H]2[C@](C)(CO)[C@H](O)CC[C@@]2(C)[C@@H]1C/C=C1/C(=O)OCC1OC(=O)/C(=C/CO)C(O)C[C@@H]1C(=C)CC[C@@H]2[C@](C)(CO)[C@H](O)CC[C@]21C (some centres undefined)
not listed: SKOV3
inactive: all other assays above

CC(C)Nc1nc(Nc2ccccc2)nc(-c2ccccc2)n1
not listed: SKOV3
inactive: all other assays above

OC[C@H]1O[C@@H](OC/C=C/c2ccc(O)cc2)[C@H](O)[C@@H](O)[C@@H]1O
not listed: SKOV3
inactive: all other assays above

NS(=O)(=O)Nc1ncnc(OCCOc2ncc(Br)cn2)c1-c1ccc(Br)cc1
not listed: SKOV3
inactive: all other assays above

CCCCC1CCC(c2nc(-c3ccncc3)no2)CC1 (centres undefined)
not listed: SKOV3
inactive: all other assays above

COc1ccc(NC(=O)c2ccc(-c3ccc(C(=N)N)cc3C)cc2)cc1N1CCN(C)CC1
not listed: SKOV3
inactive: all other assays above

CC(C)c1ccccc1OC(=O)NCCc1ccc2ccccc2c1
not listed: SKOV3
inactive: all other assays above

CC(=O)O[C@@H]1CC[C@@]2(C)[C@H](CC[C@@H]3[C@@H]2C[C@H](OC(C)=O)[C@]2(C)[C@@H](C(C)=O)CC[C@@H]32)C1
not listed: SKOV3
inactive: all other assays above

Cc1ccnn1-c1ccc(C(=O)N2CCN(S(=O)(=O)c3ccc(Cl)c(C(F)(F)F)c3)CC2)cc1
not listed: SKOV3
inactive: all other assays above

O=C(c1ccc(F)cc1)N1CCCC(c2nc(-c3ccc(F)cc3)no2)C1 (centres undefined)
not listed: SKOV3
inactive: all other assays above

CC(C)(O)c1ccc2c(c1)ncn2-c1cccc(-c2ccccc2C#N)c1
not listed: SKOV3
inactive: all other assays above

CC(C)(C)Oc1ccc(OCC2Cc3ccccc3CN2C(=O)c2cccc3ccccc23)cc1 (centres undefined)
not listed: SKOV3
inactive: all other assays above
